# Laboratory results from PubChem BioAssay AID1851 (National Center for Advancing Translational Sciences (NCATS), 2009).
# Screen size: about 16,000 compounds; about 2,600 (16%) were called active. Not shown: some 20% with an inconclusive outcome. Calls follow the shape of the dose curve; as a rule, active = well fitted curve in the direction sought with a large enough effect; inconclusive = small, poorly fitted or top-dose-only effect, or effect the other way; inactive = no such curve, though single readings can be large or run the other way. Not all results are given here.
# Target: Cytochrome P450 2D6 (Homo sapiens) (UniProt P10635)
# Sequence (P10635 whole entry, looked up): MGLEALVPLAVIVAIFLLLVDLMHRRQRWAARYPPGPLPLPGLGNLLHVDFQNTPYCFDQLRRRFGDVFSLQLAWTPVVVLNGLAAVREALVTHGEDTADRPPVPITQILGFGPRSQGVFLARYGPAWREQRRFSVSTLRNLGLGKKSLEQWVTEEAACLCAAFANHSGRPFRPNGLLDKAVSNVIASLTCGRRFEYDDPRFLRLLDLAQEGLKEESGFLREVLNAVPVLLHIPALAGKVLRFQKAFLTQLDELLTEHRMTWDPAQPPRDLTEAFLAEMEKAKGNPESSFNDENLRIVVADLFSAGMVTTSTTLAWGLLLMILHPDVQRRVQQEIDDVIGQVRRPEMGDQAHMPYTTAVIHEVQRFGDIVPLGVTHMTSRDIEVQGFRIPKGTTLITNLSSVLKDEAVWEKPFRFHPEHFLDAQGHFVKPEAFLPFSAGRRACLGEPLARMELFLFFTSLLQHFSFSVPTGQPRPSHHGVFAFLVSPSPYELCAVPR
# Assay: Cytochrome panel assay with activity outcomes
# Conditions: recombinant CYP, pro-luciferin dealkylation, luminescence, p450-cyp2d6; series mostly up to 57.1 µM
# % is scaled to controls: 0 for no effect and ±100 for the full control effect.
Compound,AC50,"activity, negative = inhibition"
Cc1ccccc1-c1ccc2ncnc(-n3ccnc3)c2c1,25.1 µM (active),
COCCNC(=O)c1ccc2c(c1)ncn2-c1ccc(F)c(F)c1,inactive,
O=C(Nc1cccc(F)c1)N1CCCC2(CCNCC2)C1,inactive,
C=CCNC(=O)c1onc(CSc2ccc(F)cc2)c1C(=O)O,inactive,
CO[C@@H]1COC(=O)[C@@H](CCSC)NC(=O)C/C=C\[C@@H](C)COC(=O)CCC[C@H]1C,,6.34% [at 11.4 µM] (inactive)
CC(C)N=c1cc2n(-c3ccc(Cl)cc3)c3ccccc3nc-2cc1Nc1ccc(Cl)cc1,2.51 µM (active),
O=C(O)CCC/C=C\C[C@@H]1CO[C@H](C(F)(F)F)O[C@@H]1c1ccccc1O,inactive,
Cc1cccc(N(CC(=O)NC2CCCC2)C(=O)c2cc3cc4cccc(C)c4nc3s2)c1C,inactive,
Cc1ccccc1-c1nc(N2CCOCC2)c2ccccc2n1,inactive,
N#C/C(=C\c1cc([N+](=O)[O-])c(N2CCCCC2)cc1N1CCCCC1)c1nn(-c2ccccc2)c(N)c1C#N,inactive,
c1cncc(CNc2ncncc2-c2ccc3c(c2)OCO3)c1,15.8 µM (active),
Nc1nc(N)c(N=Nc2ccc(C(=O)O)c(O)c2)c(N)n1,,-8.46% [at 11.4 µM] (inactive)
CCC1C(=O)OCC1Cc1cncn1C (configuration not stated),inactive,
CC(C)(S)[C@H](N)C(=O)O,,14.1% [at 11.4 µM] (inactive)
CC1(C)C(=O)C(c2ccccc2)=C2CN3C(=O)N(CCc4ccccc4)C(=O)C3(Cc3ccc(C(F)(F)F)cc3)C=C21 (configuration not stated),inactive,
NS(=O)(=O)c1cc2c(cc1Cl)N[C@@H](CC1CCCC1)NS2(=O)=O,inactive,
COc1ncnc(NS(=O)(=O)c2ccc(N)cc2)c1OC,inactive,
CNC(=O)NC(=O)CSc1nnc(-c2ccco2)n1Cc1ccccc1,inactive,
Cc1nc2ccccc2n1CC(=O)N/N=C\c1ccccn1,inactive,
Cn1c(Cc2cccc3ccccc23)nnc1SCC(=O)N1CCN(c2ccccc2)CC1,inactive,
O=C(c1ccncc1)N1CCC2(CC1)CN(c1ccccc1)C2,7.94 µM (active),
Cc1ccc(-c2csc3ncnc(NCCN4CCOCC4)c23)cc1,2.82 µM (active),
CCN1C(=O)C=CC1=O,inactive,
CCn1c(SCc2ccc(C)cc2)nnc1-c1nn(-c2ccccc2)ccc1=O,inactive,
CCN(CC)c1ccc(NC(=O)CN2CCN(c3ccccc3F)CC2)cc1,inactive,
Cn1c(=O)c(-c2ccc(F)cc2)nc2cncnc21,inactive,

Compound,AC50,"activity, negative = inhibition"
O=C(NC1CCCC1)C(c1ccsc1)N(Cc1ccccc1)C(=O)Cc1cccs1 (configuration not stated),12.6 µM (active),
CCC(C)NC(=O)C1CCCN(C(=O)NC2CCCCC2)C1 (configuration not stated),inactive,
COC(=O)[C@@]1(Cc2ccccc2)[C@H]2c3cc(C(=O)N(C)C)n(Cc4c(CO)[nH]cc(C)c4=O)c3C[C@H]2CN1C(=O)c1ccccc1,12.6 µM (active),
CCOC(=O)c1cnn(-c2nc(-c3ccc(F)cc3)cs2)c1C(F)(F)F,inactive,
C/C(=N\N1CCN(C2c3ccccc3-c3ccccc32)CC1)c1cccnc1,2 µM (active),
Cc1nn(C)cc1C(C(=O)NC1CCCCC1)N(C(=O)Cc1cccs1)c1ccc(C(C)C)cc1 (configuration not stated),inactive,
CCC(C#CCN1CCCCC1)(CC)OCCC#N,inactive,
C[C@H](NC[C@H](O)CP(=O)(O)Cc1ccccc1)c1ccc(Cl)c(Cl)c1,0.0501 µM (active),
CC(=O)N=c1sc(S(N)(=O)=O)nn1C,inactive,
Cc1nn(C)c(Oc2cccc(Cl)c2)c1C=O,inactive,
C[C@@H](C(=O)Nc1ccc2ccccc2c1)[C@H]1C[C@]1(C)[C@H](NC(=O)c1cnccn1)c1ccccc1,0.1 µM (active),
COCCn1nc2cc(C(=O)NCC34CC5CC(CC(C5)C3)C4)ccc2c1OC,inactive,
COc1cc(CN2CCN(C(=O)CC(C)C)CC2)cc(OC)c1OC,inactive,
O=C(OC1CCN(c2ccc([N+](=O)[O-])cc2)CC1)c1ccccc1,inactive,
COc1ccc2c3c([nH]c2c1)[C@@H]1C[C@@H]2[C@@H](C[C@H](O)[C@H](OC)[C@H]2C(=O)O)CN1CC3,,3.02% [at 25.6 µM] (inactive)
C#CCN(C)Cc1ccccc1,inactive,
CCOC(=O)Cn1nnc2c(sc3nc4c(c(-c5ccc(Cl)cc5)c32)CCC4)c1=O,inactive,
O=C(Nc1cccc(F)c1)N1CCC2(CC1)CCN(C(=O)c1cnccn1)CC2,inactive,
CCOC(=O)CSc1nc2c(cnn2-c2ccc(C)cc2)c(=O)[nH]1,inactive,
CO[C@@H]1COC(=O)[C@H]2CCCN2C(=O)[C@@H](C)COC(=O)C/C=C\[C@H]1C,,-1.92% [at 11.4 µM] (inactive)
O=C(CCNC(=O)Cn1ccc2ccccc2c1=O)NCCCN1CCN(c2ccc(F)cc2)CC1,10 µM (active),
CCOC(=O)c1[nH]c2ccc(Cl)cc2c1-c1ccccc1,inactive,
C/C(=N/NC(=O)c1cccs1)c1ccc(NC(=O)COc2ccc(Cl)cc2Cl)cc1,inactive,
O=C(O)COc1c(Cl)cc(Cl)c2cccnc12,,2.9% [at 11.4 µM] (inactive)
COC(=O)C(CCSC)NC(=O)c1cccc([N+](=O)[O-])c1 (configuration not stated),inactive,
CCc1ccccc1NC(=O)c1nnn(CC(=O)Nc2ccccc2C)c1N,inactive,

Compound,AC50,"activity, negative = inhibition"
NS(=O)(=O)c1nc(S(=O)(=O)O)c2[nH]cnc2n1,,10.8% [at 11.4 µM] (inactive)
CN(C)c1ncc2nc(-c3cc(F)cc(F)c3)c(=O)n(CCc3ccccc3)c2n1,inactive,
CN1CCN([C@@H](c2ccccc2)c2ccc(Cl)cc2)CC1,2 µM (active),
O=C1C2C3C=CC(C2C(=O)N1CN1CCOCC1)C1C2C(=O)N(CN4CCOCC4)C(=O)C2C31 (configuration not stated),,17.4% [at 11.4 µM] (inactive)
COc1ccc2c(c1)C(=NN)c1cc(OC)ccc1-2,22.4 µM (active),
COc1cccc2c1OC1(C)CC2/C(=C(\C)O)C(=O)N1 (configuration not stated),inactive,
COCC(=O)N1CCC2(CCN(Cc3ccccc3OC)CC2)CC1,15.8 µM (active),
CCOC(=O)Cc1csc(NC(=O)c2c(-c3c(Cl)cccc3Cl)noc2C)n1,inactive,
Cc1ccccc1C(C(=O)NC1CCCC1)N(C(=O)Cc1cccs1)c1ccc2c(c1)OCCO2 (configuration not stated),inactive,
Cc1nc2cnc(Oc3ccccc3)nc2n(C)c1=O,inactive,
CSCC[C@H](NC(=O)c1nn(C)c(=O)c2ccccc12)c1nc2ccccc2[nH]1,inactive,
COc1ccc(OC)c(C(=O)CSc2nnc(Cc3cccs3)n2CCc2ccccc2)c1,5.62 µM (active),
COc1ccc(NC(=O)c2ccc(-c3ccc(-c4noc(C)n4)cc3C)cc2)cc1OCCN(C)C,12.6 µM (active),
CC(=O)c1c(O)c(C)c(-c2ccccc2)n(-c2ccccc2)c1=O,inactive,
CCN(CC)C(=O)c1sc2[nH]c(=S)n(-c3ccccc3)c(=O)c2c1C,inactive,
C[C@]12C=CC(=O)C=C1CC[C@@H]1[C@H]3C[C@@H](O)[C@](O)(C(=O)CO)[C@@]3(C)C[C@H](O)[C@]12F,inactive,
CCOC(=O)CN(c1ccccn1)S(=O)(=O)c1ccccc1,inactive,
CSc1nsc(SC)c1C(=O)Nc1ccc(C)cc1,10 µM (active),
Cn1c(=O)c2[nH]c([C@@H]3CC(=O)C[C@H](c4nc5c([nH]4)c(=O)n(C)c(=O)n5C)N3)nc2n(C)c1=O,,-10.1% [at 11.4 µM] (inactive)
Cc1ccc(/C=N\NC(=O)c2cc(OCC(F)(F)F)ccc2OCC(F)(F)F)cc1,inactive,
CS(=O)(=O)N1CCC2(CC1)CN(c1ccncc1)C2,inactive,
NC(N)=N[C@@H]1C(O)[C@H](N=C(N)N)[C@@H](O)C(O)[C@H]1O (some centres not stated),,4.19% [at 11.4 µM] (inactive)
C=C[C@H](N)CCC(=O)O,inactive,
CC(Sc1nnc(C(C)N(C)C)n1-c1ccc(Cl)cc1)C(=O)Nc1ccc2c(c1)OCO2 (configuration not stated),14.1 µM (active),
COc1ccc(NC(=O)N2CCCC2C(=O)Nc2ccccc2)cc1 (configuration not stated),inactive,
Cc1noc(C)c1-c1ccc2ncnc(N3CCOCC3)c2c1,inactive,

Compound,AC50,"activity, negative = inhibition"
N#[N+]c1ccc(Nc2ccccc2)cc1,,7.95% [at 11.4 µM] (inactive)
C=CCOc1ccc2cccc(/C=N/NC(=O)c3cc4cc([N+](=O)[O-])ccc4s3)c2c1,inactive,
NCCCNCCCCNCCCN,inactive,
CN(C)Cc1cc(Cl)c(O)c(CN(C)C)c1,,-14% [at 11.4 µM] (inactive)
O=C(CCc1nc2ccccc2c(=O)[nH]1)OCC(=O)N1CCN(S(=O)(=O)c2ccccc2)CC1,inactive,
CCSC[C@@H](N)C(=O)O,,-5.75% [at 11.4 µM] (inactive)
Cc1ccc(N(CC(N)=O)C2SC(=O)N(Cc3cccc(C(=O)O)c3)C2=O)cc1 (configuration not stated),inactive,
CC[N+](CC)(CC(=O)Nc1c(C)cccc1C)Cc1ccccc1,0.00794 µM (active),
CCOc1ccc(CC(=O)C2C(=O)CCCC2=O)cc1OCC,inactive,
COc1ncc2nc(CCc3ccccc3)c(=O)n(CCc3ccccc3)c2n1,inactive,
Cc1cc(C)c(C#N)c(SCC(=O)c2ccc(Cl)cc2Cl)n1,inactive,
COC(=O)CN(c1ccc(OC)cc1)S(=O)(=O)c1c(C)noc1C,inactive,
CCc1cc2c(NCc3ccco3)ncnc2s1,17.8 µM (active),
C[n+]1cccc(CNC(=O)/C=N/O)c1,inactive,
CC(=O)N1CCN(C(=O)CC2OC(=O)c3ccccc32)CC1 (configuration not stated),inactive,
O=c1[nH][nH]c(C(F)(F)F)c1C=Nc1ccccc1,inactive,
Cc1ccc(S(N)(=O)=O)cc1NC(=O)/C=C/c1cccs1,14.1 µM (active),
CCCCNC(=O)NS(=O)(=O)c1ccc(C)cc1,inactive,
CC(N)=O,inactive,
O=C(O)/C=C\c1ccc(O)c(O)c1,,4.2% [at 25.6 µM] (inactive)
C=CC[C@@H]1C=C[C@@H](O/N=C\c2ccc(C(=O)N3[C@H](c4ccc(C)cc4)[C@@H](C)CC[C@H]3C(=O)OC)cc2)[C@@H](CO)O1,,5.48% [at 11.4 µM] (inactive)
CC1(C)CC(=O)C(C(c2cccc(O)c2O)C2C(=O)CC(C)(C)CC2=O)C(=O)C1,,-12.6% [at 11.4 µM] (inactive)
Cc1ccc2nc(CC(=O)c3ccc4ccccc4c3)c(=O)[nH]c2c1,,-4.59% [at 11.4 µM] (inactive)
CCOC(=O)C1CCCN(C(=O)CCCOc2cc(=O)n(C)c3ccccc23)C1 (configuration not stated),inactive,
